About 7,900 targets were measured; listed, in parts, are those with a hit and a random draw of the rest. About 0.6% of all pairs of compound and target were hits.
Assays:
Assay in all cases: log2 fold change, soluble protein after heating vs DMSO (PISA); higher = thermal stabilisation; K562 cells, 10 uM, 30 min; active = over 0.2 and 3.5 SD of the protein, either way, in both replicates (recomputed)
[1] = compound: CC[C@@H]1C(=O)N(C)c2cnc(Nc3ccc(C(=O)NC4CCN(C)CC4)cc3OC)nc2N1C1CCCC1
Outline: (§1)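 Thermal stability values are relative to control samples and come from duplicates. They are expressed as log2 fold changes. For measurement, K562 cells (2×10^6 cells/mL) received 10 μM compound for 30 min, and aliquots were heated for 3 min over 48°C-58°C, pooled, and extracted at 4°C in PBS with 0.5% NP-40. Soluble protein, the supernatant after 21,000xg for 90 min, was quantified by TMTpro 16plex LC-MS/MS with equalised channel sums.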

volasertib = compound: CC[C@@H]1C(=O)N(C)c2cnc(Nc3ccc(C(=O)N[C@H]4CC[C@H](N5CCN(CC6CC6)CC5)CC4)cc3OC)nc2N1C(C)C [volasertib]
Outline: as §1

[2] = compound: CCn1c(C(=O)N(C2CC2)C2CC2)cc2c3c(ncn3C)c(Nc3cc(C)n(C)n3)nc21
Outline: as §1

[3] = compound: CC[C@H](C)N1C=C(C2=C(C=C(C=C21)C3=CN=C(C=C3)N4CCNCC4)C(=O)NCC5=C(C=C(NC5=O)C)C)C
Outline: as §1

[4] = compound: CCn1cc(-c2ccnc3[nH]c(-c4cccc(CN(C)C)c4)cc23)c(-c2ccc(NC(=O)N(C)C)cc2)n1
Outline: as §1

[5] = compound: CN(C)CC(=O)Nc1ccc2[nH]c(=O)c3ccccc3c2c1
Outline: as §1

rosiglitazone = compound: CN(CCOC1=CC=C(C=C1)C[C@H]2C(=O)NC(=O)S2)C3=CC=CC=N3 (racemic) [rosiglitazone]
Outline: as §1

[6] = compound: CN1C2=C(C3=C1C(=O)N(N=C3)CC4=CC(=CC=C4)N)SC(=C2)S(=O)C
Outline: as §1

[7] = compound: CN1CCC(CNc2ccc3ncc(-c4cccc(OC(F)(F)F)c4)n3n2)CC1
Outline: as §1

epoxomicin = compound: CC[C@H](C)[C@@H](C(=O)N[C@@H]([C@@H](C)O)C(=O)N[C@@H](CC(C)C)C(=O)[C@]1(CO1)C)NC(=O)[C@H]([C@@H](C)CC)N(C)C(=O)C [epoxomicin]
Outline: as §1

Measured: log2 fold change

ING5 (UniProt Q8WYH8)
active: [1] -0.561 | volasertib -1.47
inactive: [2] -0.046

MED25 isoform 3 (UniProt Q71SY5)
inactive: [1] 0.057 | volasertib -0.051 | [3] 0.027 | [2] -0.076 | [4] -0.203 | [5] 0.096 | rosiglitazone 0.018 | [6] -0.155 | [7] -0.043

KCNK5 (UniProt O95279)
inactive: [1] -0.042 | volasertib -0.174 | epoxomicin 0.046 | [2] 0.004 | [4] 0.047 | rosiglitazone 0.179 | [6] 0.223 | [7] -0.073

IL27RA (UniProt Q6UWB1)
inactive: [1] -0.12 | volasertib -0.298 | [3] -0.049 | epoxomicin -0.178 | [2] -0.066 | [5] -0.098 | rosiglitazone -0.093 | [6] -0.219

MAN2B2 (UniProt Q9Y2E5)
inactive: [3] -0.005 | epoxomicin -0.002 | [2] 0 | [5] -0.019 | rosiglitazone -0.052 | [6] 0.013
active: [1] -0.445 | volasertib -0.704

MED12 isoform 2 (UniProt Q93074)
inactive: [1] -0.055 | volasertib -0.211 | [3] 0.091 | epoxomicin -0.17 | [2] 0.083 | [4] 0.086 | rosiglitazone 0.074 | [6] 0.154 | [7] -0.071

KIF3B (UniProt O15066)
active: [7] 0.378
inactive: [1] 0.156 | volasertib -0.009 | epoxomicin -0.134 | [2] -0.204 | [4] 0.159 | [5] -0.078 | rosiglitazone 0.106 | [6] -0.052

ILRUN (UniProt Q9H6K1)
inactive: [1] -0.079 | [3] 0.024 | epoxomicin 0.042 | [2] -0.013 | [5] 0.016 | rosiglitazone -0.019 | [6] -0.09
active: volasertib -0.429

MAGED1 isoform 2 (UniProt Q9Y5V3)
inactive: volasertib -0.306 | [3] -0.01 | epoxomicin -0.053 | [2] 0.01 | [5] 0.012 | [6] 0.399

KIF21A (UniProt H0YI78)
inactive: [2] -0.05

LGALS8 isoform 2 (UniProt O00214)
inactive: [1] 0.19 | epoxomicin -0.05 | [2] -0.029 | [4] -0.121 | [5] 0.067 | rosiglitazone -0.263 | [6] 0.328
active: [7] 0.93

MAP3K20 isoform 2 (UniProt Q9NYL2)
Sequence of UniProt Q9NYL2 (Q9NYL2 whole entry, looked up): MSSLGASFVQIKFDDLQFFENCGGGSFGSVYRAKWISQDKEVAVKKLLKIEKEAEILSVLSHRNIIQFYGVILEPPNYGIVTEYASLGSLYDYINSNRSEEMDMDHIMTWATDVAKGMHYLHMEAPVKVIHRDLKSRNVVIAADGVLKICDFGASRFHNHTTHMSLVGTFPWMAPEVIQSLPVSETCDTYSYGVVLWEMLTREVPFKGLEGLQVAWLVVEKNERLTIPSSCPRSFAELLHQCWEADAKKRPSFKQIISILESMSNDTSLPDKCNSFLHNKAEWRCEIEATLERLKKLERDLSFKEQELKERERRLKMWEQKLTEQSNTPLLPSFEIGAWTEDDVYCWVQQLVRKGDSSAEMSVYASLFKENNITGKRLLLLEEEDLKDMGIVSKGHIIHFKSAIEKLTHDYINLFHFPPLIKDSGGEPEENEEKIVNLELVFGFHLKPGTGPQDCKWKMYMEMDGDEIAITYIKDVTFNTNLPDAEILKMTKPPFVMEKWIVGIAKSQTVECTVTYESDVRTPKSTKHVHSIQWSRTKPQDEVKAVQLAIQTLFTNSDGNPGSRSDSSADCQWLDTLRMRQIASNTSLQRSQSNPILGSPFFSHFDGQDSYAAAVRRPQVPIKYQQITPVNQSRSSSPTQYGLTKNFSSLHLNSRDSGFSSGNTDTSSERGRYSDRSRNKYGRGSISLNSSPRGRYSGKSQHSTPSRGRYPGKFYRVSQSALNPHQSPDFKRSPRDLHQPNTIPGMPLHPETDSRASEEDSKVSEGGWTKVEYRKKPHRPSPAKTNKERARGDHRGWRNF
inactive: volasertib -0.1 | [3] -0.067 | epoxomicin -0.03 | [2] 0.018

MAPK11 (UniProt Q15759)
Sequence of UniProt Q15759 (Q15759 whole entry, looked up): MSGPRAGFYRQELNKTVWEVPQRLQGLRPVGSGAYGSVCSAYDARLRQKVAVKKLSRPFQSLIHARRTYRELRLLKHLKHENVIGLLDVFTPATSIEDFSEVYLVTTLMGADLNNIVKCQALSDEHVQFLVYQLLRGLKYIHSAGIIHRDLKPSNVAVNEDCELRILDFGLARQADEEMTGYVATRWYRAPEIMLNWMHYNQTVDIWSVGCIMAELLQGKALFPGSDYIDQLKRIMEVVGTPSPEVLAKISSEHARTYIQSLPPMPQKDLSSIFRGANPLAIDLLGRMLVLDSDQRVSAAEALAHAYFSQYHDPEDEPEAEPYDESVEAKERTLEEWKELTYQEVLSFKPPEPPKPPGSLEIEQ
inactive: [2] -0.332 | [4] 0.025 | [7] -0.263

LAPTM4B (UniProt Q86VI4)
Sequence of UniProt Q86VI4 (Q86VI4 whole entry, looked up): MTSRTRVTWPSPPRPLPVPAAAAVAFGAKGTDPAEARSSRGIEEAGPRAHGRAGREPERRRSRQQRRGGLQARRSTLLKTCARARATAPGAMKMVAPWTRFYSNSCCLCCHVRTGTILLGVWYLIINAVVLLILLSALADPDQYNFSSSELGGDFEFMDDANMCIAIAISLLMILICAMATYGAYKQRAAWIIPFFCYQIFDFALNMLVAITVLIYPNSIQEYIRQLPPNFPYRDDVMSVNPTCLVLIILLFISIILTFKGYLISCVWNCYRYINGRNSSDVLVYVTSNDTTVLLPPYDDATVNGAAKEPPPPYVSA
active: [7] 0.968
inactive: [1] 0.063 | [2] -0.12 | [4] 0.216 | rosiglitazone -0.024

LIN52 (UniProt Q52LA3)
inactive: [6] 0.003

KIF1B isoform 3 (UniProt O60333)
inactive: [1] 0.193 | [5] -0.032

MGRN1 isoform 2 (UniProt O60291)
Sequence of UniProt O60291 (O60291 whole entry, looked up): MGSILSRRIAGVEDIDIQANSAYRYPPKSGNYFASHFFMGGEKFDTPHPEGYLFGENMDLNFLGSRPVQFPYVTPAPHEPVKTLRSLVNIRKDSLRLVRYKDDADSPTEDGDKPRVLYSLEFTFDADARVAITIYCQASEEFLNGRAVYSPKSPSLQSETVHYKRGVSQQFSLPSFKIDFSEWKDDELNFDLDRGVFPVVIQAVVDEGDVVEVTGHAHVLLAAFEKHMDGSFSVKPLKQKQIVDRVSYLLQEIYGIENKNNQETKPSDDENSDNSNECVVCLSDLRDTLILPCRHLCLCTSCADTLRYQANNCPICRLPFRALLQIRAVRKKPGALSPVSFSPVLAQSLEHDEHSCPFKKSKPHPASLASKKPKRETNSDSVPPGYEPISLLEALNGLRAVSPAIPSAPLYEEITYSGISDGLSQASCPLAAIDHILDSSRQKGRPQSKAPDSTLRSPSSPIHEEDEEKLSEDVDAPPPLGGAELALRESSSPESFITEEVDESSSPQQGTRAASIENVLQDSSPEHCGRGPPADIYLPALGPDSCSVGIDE
inactive: volasertib -0.115 | [2] 0.071 | [4] -0.072 | rosiglitazone 0.014 | [7] -0.07

KMT5A (UniProt Q9NQR1)
inactive: [4] 0.091 | [7] -0.2

INTS5 (UniProt Q6P9B9)
inactive: volasertib -0.152 | [3] 0.049 | epoxomicin 0.052 | [2] -0.046 | [5] -0.003 | rosiglitazone 0.212 | [6] -0.133

LRRFIP1 isoform 4 (UniProt Q32MZ4)
inactive: epoxomicin -0.113 | [2] -0.1 | [4] 0.212 | [6] 0.105 | [7] 0.349

LEPROT (UniProt O15243)
Sequence of UniProt O15243 (O15243 whole entry, looked up): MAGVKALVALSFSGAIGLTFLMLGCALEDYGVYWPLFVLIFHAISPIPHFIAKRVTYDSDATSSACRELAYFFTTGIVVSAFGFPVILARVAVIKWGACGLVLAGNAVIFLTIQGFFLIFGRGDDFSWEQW
inactive: [1] -0.052 | epoxomicin 0.129 | [2] -0.11 | [4] 0.075 | [6] 0.117 | [7] -0.03

LOX (UniProt P28300)
inactive: [3] -0.191 | [2] -0.028 | rosiglitazone 0.072

IKZF1 (UniProt R9R4D9)
inactive: volasertib 0.085 | [4] -0.247 | [6] 0.229 | [7] 0.05

JAK3 (UniProt P52333)
inactive: volasertib -0.075 | [3] 0.09 | epoxomicin -0.033 | [2] 0.081 | [4] 0.128 | [5] -0.042 | rosiglitazone 0.011 | [6] -0.01 | [7] 0.012

LYN isoform 2 (UniProt P07948)
inactive: volasertib -0.003 | [3] 0.036 | epoxomicin 0.246 | [2] 0.076 | [5] 0.007

MED29 (UniProt Q9NX70)
Sequence of UniProt Q9NX70 (Q9NX70 whole entry, looked up): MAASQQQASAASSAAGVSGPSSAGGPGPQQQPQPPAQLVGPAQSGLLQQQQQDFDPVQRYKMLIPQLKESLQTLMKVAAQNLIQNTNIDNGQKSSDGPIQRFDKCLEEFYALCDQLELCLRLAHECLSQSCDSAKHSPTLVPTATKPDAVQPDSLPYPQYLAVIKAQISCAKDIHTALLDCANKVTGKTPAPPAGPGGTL
inactive: volasertib -0.115 | [3] 0.055 | [2] -0.044 | [6] -0.056

MAP4K5 (UniProt Q9Y4K4)
inactive: volasertib -0.135 | [3] -0.004 | epoxomicin -0.014 | [2] -0.084 | [4] -0.126 | [5] -0.026 | rosiglitazone -0.005 | [7] 0.051

LDLRAP1 (UniProt Q5SW96)
inactive: [2] -0.045 | rosiglitazone -0.023

LMBR1 isoform 3 (UniProt Q8WVP7)
inactive: volasertib -0.452 | epoxomicin 0.26 | [2] -0.074 | [4] -0.456 | [5] 0.049 | rosiglitazone -0.037 | [6] 0.033 | [7] -0.314

LRRCC1 (UniProt Q9C099)
inactive: [6] 0.281

ITGA2B (UniProt P08514)
Sequence of UniProt P08514 (P08514 whole entry, looked up): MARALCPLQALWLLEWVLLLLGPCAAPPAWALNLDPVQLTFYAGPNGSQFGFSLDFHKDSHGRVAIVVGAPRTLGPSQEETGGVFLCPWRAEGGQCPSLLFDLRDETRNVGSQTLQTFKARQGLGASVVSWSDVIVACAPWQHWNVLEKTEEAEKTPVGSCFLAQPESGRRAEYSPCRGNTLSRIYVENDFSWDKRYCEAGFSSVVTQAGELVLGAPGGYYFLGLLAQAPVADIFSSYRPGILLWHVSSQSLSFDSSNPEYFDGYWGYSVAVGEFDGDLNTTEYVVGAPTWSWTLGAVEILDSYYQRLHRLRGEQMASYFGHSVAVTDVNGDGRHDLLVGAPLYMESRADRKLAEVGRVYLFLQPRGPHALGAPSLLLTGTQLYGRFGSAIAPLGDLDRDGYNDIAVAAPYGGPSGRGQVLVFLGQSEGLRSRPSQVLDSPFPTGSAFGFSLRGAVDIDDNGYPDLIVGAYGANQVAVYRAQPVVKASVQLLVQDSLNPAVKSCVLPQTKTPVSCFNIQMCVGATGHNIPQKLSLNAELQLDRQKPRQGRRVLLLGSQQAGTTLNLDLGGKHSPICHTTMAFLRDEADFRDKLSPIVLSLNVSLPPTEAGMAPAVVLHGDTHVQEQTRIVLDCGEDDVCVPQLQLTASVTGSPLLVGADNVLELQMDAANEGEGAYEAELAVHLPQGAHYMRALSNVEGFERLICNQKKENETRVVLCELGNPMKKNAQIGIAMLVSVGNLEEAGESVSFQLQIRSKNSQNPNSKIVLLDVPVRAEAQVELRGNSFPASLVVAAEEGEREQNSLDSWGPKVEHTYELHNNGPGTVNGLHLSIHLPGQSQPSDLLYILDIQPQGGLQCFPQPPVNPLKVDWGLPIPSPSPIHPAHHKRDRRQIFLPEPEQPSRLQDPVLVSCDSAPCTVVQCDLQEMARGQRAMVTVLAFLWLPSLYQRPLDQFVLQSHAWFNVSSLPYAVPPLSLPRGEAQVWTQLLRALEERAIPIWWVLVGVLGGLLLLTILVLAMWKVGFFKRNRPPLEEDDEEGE
inactive: volasertib 0.134 | [3] -0.211 | epoxomicin -0.089 | [2] -0.011 | [4] -0.173 | [5] 0.067 | [6] 0.117 | [7] -0.07

LSR isoform 3 (UniProt Q86X29)
inactive: volasertib -0.096 | [6] 0.047

ITM2C (UniProt Q9NQX7)
inactive: volasertib -0.312 | [3] 0.049 | epoxomicin -0.149 | [2] -0.096 | [4] -0.104 | [5] -0.046 | rosiglitazone 0.069 | [6] 0.125 | [7] 0.218

MAPRE3 isoform 2 (UniProt Q9UPY8)
inactive: volasertib 0.165 | [3] 0.04

IGFBP6 (UniProt P24592)
inactive: [5] -0.186 | [6] 0.107

LSR (UniProt M0QZL9)
inactive: epoxomicin 0.076 | [5] -0.125

MAML1 (UniProt Q92585)
inactive: epoxomicin 0.059 | [2] -0.092 | [5] -0.055

IGFBP3 isoform 2 (UniProt P17936)
Sequence of UniProt P17936 (P17936 whole entry, looked up): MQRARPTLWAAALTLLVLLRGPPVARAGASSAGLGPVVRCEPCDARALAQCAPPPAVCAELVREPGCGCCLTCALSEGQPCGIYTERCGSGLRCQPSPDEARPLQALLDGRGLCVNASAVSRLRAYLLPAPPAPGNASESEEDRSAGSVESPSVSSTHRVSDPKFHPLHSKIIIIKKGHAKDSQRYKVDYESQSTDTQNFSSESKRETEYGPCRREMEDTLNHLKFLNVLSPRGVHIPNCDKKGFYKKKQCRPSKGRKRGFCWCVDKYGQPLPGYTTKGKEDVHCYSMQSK
inactive: volasertib -0.507 | epoxomicin -0.251 | [4] 0.075 | [5] -0.238 | [6] 0.199 | [7] -0.555

MAP4K4 isoform 6 (UniProt O95819)
inactive: [1] -0.241 | [3] 0.109 | [5] -0.083 | [6] 0.261

LUZP1 (UniProt Q86V48)
inactive: volasertib -0.021 | [3] -0.026 | epoxomicin -0.22 | [2] 0.09 | [4] 0.026 | [5] 0.035 | rosiglitazone 0.026 | [6] 0.026 | [7] -0.039

IPP (UniProt Q9Y573)
inactive: rosiglitazone -0.24

IKZF1 isoform 2 (UniProt Q13422)
inactive: [3] -0.011 | [2] -0.034 | [5] -0.043 | rosiglitazone 0.078

MAP2K5 (UniProt Q13163)
inactive: [6] 0.457

MFAP3 (UniProt P55082)
Sequence of UniProt P55082 (P55082 whole entry, looked up): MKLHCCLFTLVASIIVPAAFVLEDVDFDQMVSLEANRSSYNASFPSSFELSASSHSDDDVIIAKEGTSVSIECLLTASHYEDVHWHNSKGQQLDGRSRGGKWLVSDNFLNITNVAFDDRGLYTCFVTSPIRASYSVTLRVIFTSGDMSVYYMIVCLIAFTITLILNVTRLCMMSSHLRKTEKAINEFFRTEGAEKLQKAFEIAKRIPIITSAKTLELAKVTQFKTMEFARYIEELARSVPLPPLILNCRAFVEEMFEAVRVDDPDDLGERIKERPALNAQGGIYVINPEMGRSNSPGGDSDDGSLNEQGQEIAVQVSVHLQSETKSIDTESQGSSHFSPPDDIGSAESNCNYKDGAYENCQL
inactive: epoxomicin -0.054 | [5] -0.118 | rosiglitazone 0.046 | [6] -0.008

MAPK7 (UniProt Q13164)
Sequence of UniProt Q13164 (Q13164 whole entry, looked up): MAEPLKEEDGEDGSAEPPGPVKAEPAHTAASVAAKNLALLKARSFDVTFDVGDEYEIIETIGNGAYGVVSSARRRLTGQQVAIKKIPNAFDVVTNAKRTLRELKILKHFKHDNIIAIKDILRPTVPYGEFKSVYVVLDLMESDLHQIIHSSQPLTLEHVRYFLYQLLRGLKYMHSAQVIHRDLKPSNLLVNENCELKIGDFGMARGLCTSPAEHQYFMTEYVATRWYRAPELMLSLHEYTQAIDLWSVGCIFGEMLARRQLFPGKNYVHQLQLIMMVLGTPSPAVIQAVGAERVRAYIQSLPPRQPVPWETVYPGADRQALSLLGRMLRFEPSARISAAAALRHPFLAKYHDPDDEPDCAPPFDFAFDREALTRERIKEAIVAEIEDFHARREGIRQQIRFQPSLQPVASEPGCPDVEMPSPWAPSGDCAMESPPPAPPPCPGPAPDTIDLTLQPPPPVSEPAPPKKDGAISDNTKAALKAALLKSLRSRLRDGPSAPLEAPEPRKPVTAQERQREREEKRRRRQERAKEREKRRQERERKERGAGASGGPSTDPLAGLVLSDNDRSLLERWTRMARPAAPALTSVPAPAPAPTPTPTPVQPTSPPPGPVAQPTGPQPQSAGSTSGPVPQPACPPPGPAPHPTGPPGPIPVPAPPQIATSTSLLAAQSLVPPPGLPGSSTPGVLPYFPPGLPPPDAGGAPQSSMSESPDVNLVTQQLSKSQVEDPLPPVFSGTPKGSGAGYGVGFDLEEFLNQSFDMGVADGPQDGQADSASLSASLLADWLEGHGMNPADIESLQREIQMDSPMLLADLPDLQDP
inactive: epoxomicin 0.093 | [4] -0.049 | [7] -0.125

MED7 (UniProt O43513)
inactive: volasertib 0.139 | [3] -0.287 | epoxomicin 0.127 | [2] 0.015 | [5] 0.021 | rosiglitazone -0.059 | [6] -0.172

MFSD12 isoform 3 (UniProt Q6NUT3)
inactive: [1] -0.005 | [2] 0.077 | [4] -0.006 | [6] 0.075 | [7] -0.305

Source: the supplement of paper PMC10849652
